# From publication PMC5540273 (PLoS ONE, 2017)
# Test system: TGFBR2
# Conditions: concentration: 1 μM, replicates: in singlicate; n = 1
# 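Further: KINOMEscan kinase panel screen.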
row,SMILES,%Inh [%]
1,Cl.Nc1ncnc2occ(-c3ccc(NC(=O)Nc4cc(C(F)(F)F)ccc4F)cc3)c12 [SB-707548],0
2,O=C(NOCC1CC1)c1ccc(F)c(F)c1Nc1ccc(I)cc1Cl,0
3,CCc1ccnc(/C=C/c2n[nH]c3cc(Sc4ccccc4C(=O)NC)ccc23)c1,0
4,CN1c2ccc(CNc3ccc(F)cc3)cc2-c2c(cnn2C)S1(=O)=O,0
5,COc1cc2c(cc1OC[C@@H](O)CO)ncc1c3ccc(C#N)cc3[nH]c21,0
6,COc1ccc(S(=O)(=O)NC2CCN(c3cc(C)nc(Nc4cccc(C#N)c4)n3)CC2)cc1.O=C(O)C(F)(F)F [GSK1653539],0
7,Cc1ccc(NC(=O)c2ccnc(N3CCN(C)CC3)c2)cc1-c1ccc(C(=O)NCC2CC2)cc1 [GW775604],0
8,Cc1c2ccc(N(C)c3ccnc(Nc4cccc(S(N)(=O)=O)c4)n3)cc2nn1Cc1ccccc1.Cl.Cl [GW787226],63
9,CC(=O)Nc1ccc(COc2ccc(Nc3ccnc4cc(-c5ccccn5)ccc34)cc2)cc1.Cl [GW440148],28
10,NCCNS(=O)(=O)c1ccc(-c2ccnc3[nH]ccc23)cc1 [GSK977617],0
11,Cc1nnc(-c2ccc3occ(-c4ccc(C(C)O)cc4)c3c2)o1 (stereo not drawn),69
12,CNc1ncnc2[nH]ncc12 [SKF-18355],0
13,Cn1cc(-c2ccc3c(c2)CCN3C(=O)Cc2ccccc2Cl)c2c(N)ncnc21 [GSK2608885],23
14,Cc1cccc(-c2nc(-c3ccc(S(C)(=O)=O)cc3)sc2-c2ccncc2)c1,0
15,O=C1NC(=O)C(N2CCc3ccccc32)=C1c1cccc(Cl)c1 [SB-408010],1
16,Cc1cccc(Cn2ccn3c(=O)cc(N4CCOCC4)nc23)c1 [GSK2297542],0
17,Cl.Oc1cccc(Nc2ccnc3cc(-c4ccncc4)ccc23)c1 [GW494601],99.5
18,O=c1cc(N2CCOCC2)nc2n(Cc3cccc(F)c3)ccn12 [GSK2297430],13

row,SMILES,%Inh [%]
1,CC(C)(C)n1cnc2c(N)ncnc21 [SKF-97359],0
2,Fc1ccc(-c2nn3c(OCC(F)(F)F)cccc3c2-c2ccncc2)cc1 [GW514784],55
3,CSc1ccc(-c2cc3ncnc(SCC(=O)O)c3s2)cc1,12
4,[2H]C([2H])(c1cccc(C(F)(F)F)c1C)n1ccn2c(=O)nc(N3CCOCC3)cc12 [GSK2336394],32
5,Cc1ccc(C(=O)NCC(N)=O)cc1-n1c(C)cc(OCc2ccc(F)cc2F)c(Br)c1=O,26
6,COc1cc2ncn(-c3cc(OCc4sccc4Cl)c(C(N)=O)s3)c2cc1OC [GSK448459],0
7,O=C(NCCNc1ccnc(Nc2ccc(F)cc2)n1)c1cc2ccccc2s1 [GSK1379874],0
8,O=C(NCCNc1ccnc(Nc2ccc(F)cc2)n1)Nc1ccccc1F [GSK1379880],0
9,CCn1cnc2c(N)ncnc21 [GW345098],12
10,Cc1cn2c(=O)cc(N3CCOCC3)nc2n1Cc1cccc(Cl)c1Cl [GSK2334006],0
11,CN(C(=O)c1ccc(-c2cc(-c3c[nH]nc3-c3ccccn3)ccn2)cc1)C1CCOCC1 [GW810083],21
12,COC(=O)Nc1nc2cc(Oc3ccc(NC(=O)Nc4cc(F)ccc4F)cc3)ccc2[nH]1.Cl [GW701424],0
13,COc1ccc(CNC(=O)NC2CCN(c3ccnc(Nc4ccc(OC)cc4)n3)C2)cc1 (stereo not drawn) [GSK1379727],0
14,Cc1cccc(-c2nc(Nc3ccc4ncsc4c3)c3ccccc3n2)n1 [GW867588],0
15,NS(=O)(=O)c1cccc(-c2ccc3ncc(N4CCOCC4)nc3c2)c1 [GSK1535721],0
16,C[C@@H](Oc1cc(-n2cnc3ccc(NC(=O)NC(C)(C)C)cc32)sc1C(N)=O)c1ccccc1Cl [GSK346294],4
17,COc1ccc(Nc2nccc(N3CCC(NC(=O)Nc4cccc(C(C)=O)c4)C3)n2)cc1 (stereo not drawn) [GSK1379731],0
18,Cc1nnc(-c2ccc3ncc(-c4ccc(S(C)=O)cc4)n3c2)o1 (stereo not drawn),0
